Experimental data from PubChem BioAssay (EPA / NIEHS).
The source made the active and inactive calls. Rule for the calls: active = hit-call score of the fitted dose curve at least 0.9, where 1 is the maximum; inactive = score below 0.9.

Assays:
[1] = read-out: Vascular cell adhesion molecule 1 (VCAM1), VCAM1 (gene 7412); assay: BSK_LPS_VCAM1: BioMAP Diversity Plus: LPS Assay for Vascular cell adhesion molecule 1 (VCAM1) Biomarker Activity (AID 2283086); settings: primary human HUVEC with PBMC; actives raise or lower the signal
Summary of the method: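 Primary human vascular co-culture (umbilical vein endothelium plus PBMC) stimulated with LPS received chemical; 24 h later VCAM-1 was read by ELISA. Overt cytotoxicity was assessed by sulforhodamine B staining of parallel cultures at the same time point.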

CD38, CD38 (gene 952) = assay: BSK_SAg_CD38: BioMAP Diversity Plus: SAg Assay for CD38 Biomarker Activity (AID 2283087); settings: primary human HUVEC with PBMC; actives raise or lower the signal
Summary of the method: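 Fluorescence ELISA of cell-surface CD38 served as the read-out, with either increase or decrease fitted against DMSO controls. Cells were a human umbilical vein endothelium plus PBMC co-culture under SEB/TSST-1 stimulation, measured 24 h after dosing.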

CD40, CD40 (gene 958) = assay: BSK_SAg_CD40: BioMAP Diversity Plus: SAg Assay for CD40 Biomarker Activity (AID 2283088); settings: primary human HUVEC with PBMC; actives raise or lower the signal
Summary of the method: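 HUVEC plus PBMC co-culture, superantigen-activated, with CD40 read by ELISA 24 h after dosing. Curves fitted in both directions against DMSO. Overt cytotoxicity checked by parallel SRB total-protein staining.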

CD69, CD69 (gene 969) = assay: BSK_SAg_CD69: BioMAP Diversity Plus: SAg Assay for CD69 Biomarker Activity (AID 2283089); settings: primary human HUVEC with PBMC; actives raise or lower the signal
Summary of the method: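 Primary human vascular co-culture (umbilical vein endothelium with peripheral blood mononuclear cells) exposed to test chemical for 24 h. CD69 levels quantified by fluorescence ELISA; DMSO served as negative control for bidirectional fitting.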

[2] = read-out: Monocyte Chemoattractant Protein-1 (MCP1), CCL2 (gene 6347); assay: BSK_SAg_MCP1: BioMAP Diversity Plus: SAg Assay for Monocyte Chemoattractant Protein-1 (MCP1) Biomarker Activity (AID 2283090); settings: primary human HUVEC with PBMC; actives raise or lower the signal
Summary of the method: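 MCP-1 levels in the endothelial–PBMC SAg co-culture were quantified by ELISA at 24 h post-dosing; both increases and decreases versus DMSO scored. Cytotoxicity monitored by SRB total protein in parallel cultures.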

[3] = read-out: E-selectin (Homo sapiens) (UniProt P16581); assay: BSK_SAg_Eselectin: BioMAP Diversity Plus: SAg Assay for Eselectin Biomarker Activity (AID 2283091); settings: primary human HUVEC with PBMC; actives raise or lower the signal
Summary of the method: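 Human umbilical vein endothelial cells co-cultured with peripheral blood mononuclear cells, SAg system. E-selectin is measured by ELISA 24 h after dosing and fitted bidirectionally against DMSO. Cytotoxicity is checked by SRB staining of parallel cultures.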

[4] = read-out: Monokine induced gamma interferon (MIG), CXCL9 (gene 4283); assay: BSK_SAg_MIG: BioMAP Diversity Plus: SAg Assay for Monokine induced gamma interferon (MIG) Biomarker Activity (AID 2283092); settings: primary human HUVEC with PBMC; actives raise or lower the signal
Summary of the method: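 Endothelial cells and PBMC were co-cultured, exposed to test chemicals, and sampled 24 h later. MIG was measured by ELISA, and responses were fitted in both directions relative to DMSO.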

[5] = BSK_SAg_PBMCCytotoxicity: PBMC Cytotoxicity Assessment in the BioMAP Diversity Plus: SAg Assay (AID 2283093); settings: primary human HUVEC with PBMC;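 note: PBMC viability measured as Alamar Blue reduction fluorescence at 546/580 nm; fitted both ways against DMSO so a hit may be loss or gain of signal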;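 for AC50: PBMC superantigen activated with SEB plus TSST-1 one hour after compound addition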
Summary of the method: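 HUVEC/PBMC co-culture; PBMC exposed to chemical 1 h before SEB and TSST-1 activation (20 ng/mL each), incubated 90 h, then Alamar Blue 6 h, fluorescence 546/580 nm. Bidirectional fit versus DMSO baseline.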

[6] = read-out: Interleukin-8 (IL8), CXCL8 (gene 3576); assay: BSK_SAg_IL8: BioMAP Diversity Plus: SAg Assay for Interleukin-8 (IL8) Biomarker Activity (AID 2283094); settings: primary human HUVEC with PBMC; actives raise or lower the signal
Summary of the method: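 In this co-culture of human umbilical vein endothelium with peripheral blood mononuclear cells, IL-8 is assayed by ELISA at 24 h. DMSO serves as baseline for bidirectional curve fitting.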

[7] = BSK_SAg_Proliferation: Cell Proliferation Assessment in the BioMAP Diversity Plus: SAg Assay (AID 2283095); settings: primary human HUVEC with PBMC;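 note: relative cell number as total protein by SRB absorbance in sub-confluent culture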
Summary of the method: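 Readout is SRB-stained protein (560 nm) in a primary human HUVEC and PBMC co-culture; sub-confluent cultures are read at 96 h. Activity is fitted bidirectionally using DMSO as baseline.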

[8] = BSK_SAg_SRB: Viability Assessment in the BioMAP Diversity Plus: SAg Assay (AID 2283096); settings: primary human HUVEC with PBMC;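 note: cells read one day after compound addition; hits may be either gain or loss of signal compared with DMSO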
Summary of the method: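 Human umbilical vein endothelial cells co-cultured with PBMC, read 24 h after compound dosing. Total protein measured by sulforhodamine B staining (0.1% SRB after 10% TCA fixation, absorbance 560 nm); bidirectional fit versus DMSO baseline.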

E-selectin (Homo sapiens), sequence (P16581 whole entry, looked up): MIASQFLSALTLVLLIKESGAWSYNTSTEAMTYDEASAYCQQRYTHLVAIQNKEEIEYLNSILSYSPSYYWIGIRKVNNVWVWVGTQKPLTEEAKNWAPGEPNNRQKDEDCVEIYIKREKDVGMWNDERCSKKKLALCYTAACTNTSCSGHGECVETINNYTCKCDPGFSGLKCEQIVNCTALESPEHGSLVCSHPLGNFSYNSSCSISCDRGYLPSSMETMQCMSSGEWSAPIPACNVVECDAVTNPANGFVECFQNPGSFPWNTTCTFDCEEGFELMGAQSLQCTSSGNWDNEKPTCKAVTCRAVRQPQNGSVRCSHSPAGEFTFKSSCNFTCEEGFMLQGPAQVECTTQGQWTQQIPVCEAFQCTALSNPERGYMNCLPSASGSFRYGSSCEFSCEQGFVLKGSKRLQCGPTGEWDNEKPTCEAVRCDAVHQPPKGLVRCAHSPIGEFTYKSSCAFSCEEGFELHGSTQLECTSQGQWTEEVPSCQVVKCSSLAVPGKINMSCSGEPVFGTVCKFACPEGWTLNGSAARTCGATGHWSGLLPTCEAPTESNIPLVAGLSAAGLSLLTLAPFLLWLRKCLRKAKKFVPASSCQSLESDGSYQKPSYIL

SMILES | outcome [1] | outcome (CD38, CD38 (gene 952)) | outcome (CD40, CD40 (gene 958)) | outcome (CD69, CD69 (gene 969)) | outcome [2] | outcome [3] | outcome [4] | outcome [5] | outcome [6] | outcome [7] | outcome [8] | AC50 [5] | AC50 [7]
CCOC(=O)CC(CC(=O)OCC)(OC(C)=O)C(=O)OCC | inactive | inactive | inactive | inactive | inactive | inactive | inactive | inactive | inactive | inactive | – | – | –
C1N2CN3CN1CN(C2)C3 | inactive | inactive | inactive | inactive | inactive | inactive | inactive | inactive | inactive | inactive | inactive | – | –
O=C(O)c1cccc(Oc2ccccc2)c1 | inactive | inactive | inactive | inactive | inactive | inactive | inactive | inactive | inactive | inactive | inactive | – | –
CCCC(=O)OCC | inactive | inactive | inactive | inactive | inactive | inactive | inactive | inactive | inactive | inactive | – | – | –
C1=CCCC=CCCC=CCC1 | inactive | inactive | inactive | inactive | inactive | inactive | inactive | inactive | inactive | inactive | inactive | – | –
CC(=O)OC[C@H]1O[C@@](COC(C)=O)(O[C@H]2O[C@H](COC(C)=O)[C@@H](OC(C)=O)[C@H](OC(C)=O)[C@H]2OC(C)=O)[C@@H](OC(C)=O)[C@@H]1OC(C)=O | inactive | inactive | inactive | inactive | inactive | inactive | inactive | inactive | inactive | inactive | inactive | – | –
Cc1ccc(O)cc1 | inactive | inactive | inactive | inactive | inactive | inactive | inactive | inactive | inactive | inactive | inactive | – | –
COCCOc1cc2cc(C(=O)NC3CCN(C(C)C)CC3)n(CC(=O)Nc3ccc(Cl)cn3)c2cn1 | inactive | inactive | inactive | inactive | inactive | inactive | inactive | inactive | inactive | inactive | – | – | –
C[C@](N)(Cc1ccc(O)c(O)c1)C(=O)O | inactive | inactive | inactive | inactive | inactive | inactive | inactive | – | inactive | – | inactive | 10.8 µM (active) | 23.9 µM (active)
